Results published in PubChem BioAssay (NCATS).
Values joined by “and” are separate entries in the source; they are usually repeats but may differ in a detail not shown here. Equal entries are not always repeated. Inconclusive results are not listed. Active and inactive are the calls of the source. Calls come from the whole dose curve; as a rule, active = well fitted inhibition curve with a large enough effect; inconclusive = small, poorly fitted or top-dose-only effect; inactive = flat fitted curve, though single readings scatter.

Tests used:
PC49 = assay: qHTS profiling for inhibitors of Plasmodium falciparum proliferation (AID 504749); details: P. falciparum in erythrocytes, SYBR Green DNA, 72 h; series mostly up to 28.7 µM
Summary of the method: (§1)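 Three-day growth assay of blood-stage parasites in erythrocytes (0.3% parasitemia, 2.5% hematocrit) at 37 C, 5% CO2, quantified by SYBR Green DNA staining after overnight detergent lysis.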

SC27B = assay: as above; details: P. falciparum in erythrocytes, SYBR Green DNA, 72 h; series mostly up to 28.7 µM
Summary of the method: as §1

PC15 = assay: as above; details: P. falciparum in erythrocytes, SYBR Green DNA, 72 h; series mostly up to 28.7 µM
Summary of the method: as §1

PC26 = assay: as above; details: P. falciparum in erythrocytes, SYBR Green DNA, 72 h; series mostly up to 28.7 µM
Summary of the method: as §1

TAB113 = assay: as above; details: P. falciparum in erythrocytes, SYBR Green DNA, 72 h; series mostly up to 28.7 µM
Summary of the method: as §1

TAB165 = assay: as above; details: P. falciparum in erythrocytes, SYBR Green DNA, 72 h; series mostly up to 28.7 µM
Summary of the method: as §1

W2 = assay: as above; details: P. falciparum in erythrocytes, SYBR Green DNA, 72 h; series mostly up to 28.7 µM
Summary of the method: as §1

CRL-7250 = normal cell line; assay: Cytotoxic Profiling of Annotated Libraries Using Quantitative High-Throughput Screening (AID 1296008); details: Five cell lines viability, CellTiter-Glo ATP luminescence, 48-72 h; max response: stronger effect = lower value; for max response: % is set by controls: 0 for no effect and ±100 for the full control effect
Summary of the method: (§2)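 Cytotoxicity was measured as CellTiter-Glo ATP luminescence, read after 10 min at room temperature. Compound treatment of the cells lasted 48 or 72 hr at 37 degrees Celsius in a qHTS format.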

TAB109 = assay: qHTS profiling for inhibitors of Plasmodium falciparum proliferation (AID 504749); details: P. falciparum in erythrocytes, SYBR Green DNA, 72 h; series mostly up to 28.7 µM
Summary of the method: as §1

HEK293 = assay: Cytotoxic Profiling of Annotated Libraries Using Quantitative High-Throughput Screening (AID 1296008); details: Five cell lines viability, CellTiter-Glo ATP luminescence, 48-72 h; max response: stronger effect = lower value; for max response: % is set by controls: 0 for no effect and ±100 for the full control effect
Summary of the method: as §2
Note: nearly all actives have a fitted effect of over 60% in size.
Potency is the fitted concentration of half-maximal effect.

CC(C)(C)C(=O)OCOP(=O)(COCCn1cnc2c(N)ncnc21)OCOC(=O)C(C)(C)C
inactive: Potency (PC49) | Potency (SC27B)

COc1c(N2CCNC(C)C2)c(F)cc2c(=O)c(C(=O)O)cn(C3CC3)c12 (stereo not given)
inactive: Potency (PC15) | Potency (PC26) | Potency (PC49) | Potency (SC27B) | Potency (TAB113) | Potency (TAB165) | Potency (W2) | max response (CRL-7250) -3.69%

O=C(O)c1cn(C2CC2)c2cc(N3CCNCC3)c(F)cc2c1=O
inactive: Potency (PC15) | Potency (PC49) | Potency (SC27B) | Potency (TAB113) | max response (CRL-7250) -2.76% and -7.47%
active: Potency (TAB109) 2.24 µM | Potency (W2) 4.55 µM

NC(N)=NC(N)=NCCc1ccccc1
inactive: Potency (PC15) | Potency (PC26) | Potency (PC49) | Potency (SC27B) | Potency (TAB109) | Potency (TAB113) | Potency (TAB165) | Potency (W2)

CC(=O)[C@H]1CC[C@H]2[C@@H]3CCC4=CC(=O)CC[C@]4(C)[C@H]3CC[C@]12C
active: Potency (HEK293) 16.6 µM

CNNCc1ccc(C(=O)NC(C)C)cc1
inactive: Potency (PC15) | Potency (PC26) | Potency (PC49) | Potency (SC27B) | Potency (TAB109) | Potency (TAB113) | Potency (TAB165) | outcome (CRL-7250)

N[C@@H](Cc1ccc(O)c(O)c1)C(=O)O
inactive: Potency (PC26)

CCN(C)C(=O)Oc1cccc([C@H](C)N(C)C)c1
inactive: Potency (PC15) | Potency (PC26) | Potency (PC49) | Potency (SC27B) | Potency (TAB109) | Potency (TAB113) | Potency (TAB165) | Potency (W2) | max response (CRL-7250) -5.92% and -3.92%

C[C@@H](NCCCc1cccc(C(F)(F)F)c1)c1cccc2ccccc12
active: Potency (PC15) 11.2 µM | Potency (PC26) 4.78 µM | Potency (SC27B) 6.31 µM | Potency (TAB109) 4.47 µM | Potency (TAB113) 3.55 µM | Potency (TAB165) 3.98 µM | Potency (W2) 1.69 µM
inactive: outcome (CRL-7250)

CCCc1nc(C)c2c(=O)[nH]c(-c3cc(S(=O)(=O)N4CCN(CC)CC4)ccc3OCC)nn12
inactive: Potency (PC26) | Potency (TAB109) | Potency (TAB113)

NC(=O)c1cccnc1
inactive: Potency (PC15) | Potency (PC26) | Potency (PC49) | Potency (SC27B) | Potency (TAB109) | Potency (TAB113) | Potency (TAB165) | Potency (W2)

CCCCOc1ccc(CC(=O)NO)cc1
active: Potency (TAB109) 2.24 µM | Potency (TAB165) 3.16 µM | Potency (W2) 0.572 µM
inactive: Potency (PC15) | Potency (PC49) | max response (CRL-7250) -23.3%

C1CCC(C(CC2CCCCN2)C2CCCCC2)CC1 (stereo not given)
active: Potency (PC15) 5.01 µM | Potency (PC26) 7.57 µM | Potency (PC49) 2.82 µM | Potency (SC27B) 7.94 µM | Potency (TAB109) 5.62 µM | Potency (TAB113) 6.31 µM | Potency (TAB165) 10 µM | Potency (W2) 1.69 µM | Potency (HEK293) 26.4 µM

CCn1cc(C(=O)O)c(=O)c2cc(F)c(N3CCNCC3)nc21
inactive: Potency (PC15) | Potency (PC26) | Potency (PC49) | Potency (SC27B) | Potency (TAB113) | max response (CRL-7250) -4.45% and -16.8%

CCc1cc(C(N)=S)ccn1
inactive: Potency (PC15) | Potency (PC26) | Potency (PC49) | Potency (SC27B) | Potency (TAB109) | Potency (TAB113) | Potency (TAB165) | Potency (W2) | max response (CRL-7250) -4.32% and -3.13%

Nc1[nH]c(=O)ncc1F
inactive: Potency (PC15) | Potency (PC26) | Potency (PC49) | Potency (SC27B) | Potency (TAB109) | Potency (TAB113) | Potency (TAB165) | Potency (W2)

Cc1nnc(NS(=O)(=O)c2ccc(N)cc2)s1
inactive: Potency (PC15) | Potency (PC26) | Potency (PC49) | Potency (SC27B) | Potency (TAB109) | Potency (TAB113) | Potency (TAB165) | Potency (W2)

Oc1c(Cl)cc(Cl)c2cccnc12
inactive: Potency (PC15) | Potency (PC26) | Potency (PC49)
active: Potency (TAB165) 10 µM

CC(=O)Oc1ccccc1C(=O)Nc1ncc([N+](=O)[O-])s1
inactive: Potency (PC15) | Potency (PC26) | Potency (PC49) | Potency (SC27B) | Potency (TAB109) | Potency (TAB113) | Potency (TAB165)
